# Data reported in PubChem BioAssay (NCI).
# This is part of a sample that, as a whole, favours compounds with a hit. Of some 83,000 tested, about 20% had one in any assay.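 Values shown are percent growth following 48 h exposure of cells in 96-well plates to a single concentration of compound; below 10 was considered active.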 Values without a mark were called inactive. Activity calls are given as the source filed them.
# System: MDA-MB-468 breast
# Assay: NCI-60 one-dose screen, 48 h (100 = growth as untreated, 0 = no growth, -100 = all killed)
# Conditions: 10 µM unless noted
row,SMILES,growth
1,COC(=O)[C@@H]1CCCN1C(=O)[C@@H]1CCCN1C(=O)[C@@H](Cc1c[nH]c2ccccc12)NC(=S)Nc1cc(C(F)(F)F)cc(C(F)(F)F)c1,2.25% (active)
2,CCCCCCSc1ncnc2nc[nH]c12,67.3%
3,COC(=O)C(=[N+]=[N-])C(=O)c1ccc([N+](=O)[O-])o1,81.7%
4,CS(=O)(=O)Nc1cc(-c2ccc3ncc(C#N)c(Nc4ccc(F)c(Cl)c4)c3c2)cnc1Cl,-48.7% (active)
5,COC(=O)CCCNc1c(-c2c(O)c(O)cc3c(O)c(-c4c(C)cc5c(-c6nc7ccccn7c6NCCCC(=O)OC)c(O)c(O)cc5c4O)c(C)cc23)nc2ccccn12,26.9%
6,COc1cc2c(Oc3ccc(NC(=O)C4(C(=O)Nc5ccc(F)cc5)CC4)cc3F)ccnc2cc1OCCCN1CCOCC1,12.1%
7,CCN(CC)CCN1C(=O)c2c(c(C)c3c(oc4cc(O)ccc43)c2C)C1=O,96.3%
8,CCCNCC(=O)Nc1ccc(C(=O)OC(C)(C)CC)cc1,102%
9,Cc1c([N+](=O)[O-])cc(C(C)(C)C)cc1[N+](=O)[O-],90.6%
10,COc1cc(/C=N/n2cnc3oc(-c4ccccc4)cc3c2=N)cc(CN2CCCC2)c1O,82%
11,COc1ccc(Cn2cc3c(c2-c2ccc(OC)cc2)CCc2cnoc2-3)cc1,-7.25% (active)
12,O=C(CN1C(=O)S/C(=C\c2ccccc2)C1=O)Nc1ncc(Cc2ccccc2Cl)s1,115%
13,COc1ccc2nc3ccccc3c(NCc3ccc(Cl)cc3)c2c1,-30.6% (active)
14,COc1cccc(/C=N/NC(=S)NC2CC3CCC2C3)c1O (stereo unspecified),68.2%
15,COc1ccc(NC(=O)/C=C/c2ccc(Cl)c(Cl)c2)cn1,69.5%
16,CC(C)(C)n1cc(-c2ccnc(NCCCNS(=O)(=O)c3cccc4ccccc34)c2)c(-c2cccc(F)c2)n1,52.5%
17,CCc1c(C)c2ccc(OCC(=O)N=Nc3c(O)[nH]c4ccccc34)c(C)c2oc1=O,18.9%
18,COC(=O)Cc1nc(C#N)c(N(C)C)o1,97.8%

row,SMILES,growth
1,CCN1C(=O)N(CC)C2C1NN=c1s/c(=C\c3cc4ccccc4[nH]3)c(=O)n12 (stereo unspecified),-9.55% (active)
2,COc1cc2cc(Oc3ccc(NC(=O)Nc4cc(C(F)(F)F)cc(C(F)(F)F)c4)cc3)c(C)nc2cc1OCCN1CCOCC1,-12% (active)
3,O=C(c1ccc(-c2nc(CSc3nc4ccccc4s3)no2)cc1)N1CCSCC1,4.1% (active)
4,CN(C)c1ccc(O)c2c1CC1CC3C(N(C)C)C(=O)C(C(N)=O)=C(O)C3(O)C(=O)C1=C2O (stereo unspecified),36.7%
5,O=C(O)c1cn(C2CC2)c2cc(N3CCN(Cc4c(O)ccc5ccccc45)CC3)c(F)cc2c1=O,35.1%
6,COc1ccc(/C=C(\C#N)c2cc3ccccc3n2C)cc1,27.6%
7,COC12C=C/C(=C(/C(=O)OCc3cncnc3)C(=O)CCCCCCCCC3(OC)C=C/C(=C(/C(=O)OCc4cncnc4)C(=O)CCCCCCCC1)O3)O2,-39.8% (active)
8,COc1cnc2c(c1)C(=O)c1c-2n(CCCNCCN2CCOCC2)c(=O)c2cc([N+](=O)[O-])ccc12,-27% (active)
9,C/C=C/C=C1\C[C@H]2CO[C@H](O2)C1=O,103%
10,CC(=O)[C@H]1CCC/C=C/[C@@H]2C[C@H](O)C[C@H]2[C@H](O)/C=C/C(=O)O1,-34.9% (active)
11,CC[N+](CC)=c1cc2oc3cc(N(C)C)ccc3nc-2cc1C,-14% (active)
12,COc1cc(NC(=O)CSc2nc3ccc(C)cc3c(=O)n2-c2ccccc2)cc(OC)c1OC,69.8%
13,O=c1nc(Nc2nc3ccccc3s2)[nH]c(=O)c2ccccc12,99.4%
14,CC(C)(C)CC(C)(C)Nc1c(-c2c(O)c3ccccc3oc2=O)nc2sccn12,86.6%
15,COc1ccc(C(=O)NNc2nc(Cl)nc(N3CCN(C(c4ccccc4)c4ccccc4)CC3)n2)cc1,-31.9% (active)
16,C=C1C(=O)O[C@H]2[C@H]1CC/C(COC(=O)/C=C/c1c[nH]c3ccccc13)=C\CC[C@@]1(C)O[C@@H]21,-78.1% (active)
17,c1ccc(Nc2nc(-c3ccccn3)cs2)nc1,-14.6% (active)
18,Cc1[c-]onc1C.Cc1[c-]onc1C.[Ag].[Ag].[NH-]S(=O)(=O)c1ccc(N=Nc2cc(N=Nc3ccc(S([NH-])(=O)=O)cc3)c3c(NC(=O)C(Cl)Cl)cccc3c2OC(=O)C(Cl)Cl)cc1,53.9%
